Source: PubChem BioAssay (NCATS)
Records with an inconclusive call do not appear. Where a call stands in place of a potency, no number is given. Activity calls are given as the source filed them. Calls come from the whole dose curve; as a rule, active = well fitted inhibition curve with a large enough effect; inconclusive = small, poorly fitted or top-dose-only effect; inactive = no such curve, though single readings can be large or run the other way.

Experiment: HTS Assay for Allosteric Antagonists of the Human D2 Dopamine Receptor: Hit Validation in HTRF (AID 624455)
Settings: Cells stably expressing D1 dopamine receptor, inhibition mode; series mostly up to 46.1 µM
Outline: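 HTRF read-out; cells stably expressing D1 receptor; hits scored for inhibition of D1-mediated response. Primary screen: calcium flux, force-coupled inducible Hek293 Trex D2 line, antagonism vs EC80 dopamine.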

SMILES | Potency
COc1ccc(C2CNC(=O)C2)cc1OC1CCCC1 (stereo not drawn) | inactive
C[C@](N)(Cc1ccc(O)c(O)c1)C(=O)O | inactive
CC(COc1ccccc1)N(CCCl)Cc1ccccc1 (stereo not drawn) | inactive
CN(C)c1nc(N(C)C)nc(N(C)C)n1 | inactive
OCCN1CCN(CCCN2c3ccccc3Sc3ccc(C(F)(F)F)cc32)CC1 | inactive
Fc1ccc([C@@H]2CCNC[C@H]2COc2ccc3c(c2)OCO3)cc1 | inactive
CC(C)NCC(O)c1ccc(O)c(O)c1 (stereo not drawn) | inactive
Cc1ccc(C(=O)Nc2ccc(S(=O)(=O)O)c3cc(S(=O)(=O)O)cc(S(=O)(=O)O)c23)cc1NC(=O)c1cccc(NC(=O)Nc2cccc(C(=O)Nc3cc(C(=O)Nc4ccc(S(=O)(=O)O)c5cc(S(=O)(=O)O)cc(S(=O)(=O)O)c45)ccc3C)c2)c1 | inactive
CN1CCN(CCCN2c3ccccc3Sc3ccc(Cl)cc32)CC1 | inactive
CC(C)C(=O)Nc1ccc([N+](=O)[O-])c(C(F)(F)F)c1 | inactive
NCCCCCC(=O)O | inactive
Nc1nnc(-c2cccc(Cl)c2Cl)c(N)n1 | inactive
Nc1c2c(nc3ccccc13)CCCC2 | inactive
Clc1ccc2c(c1)C(N1CCNCC1)=Nc1ccccc1O2 | inactive
CN(C)CCOC(c1ccccc1)c1ccccc1 | inactive
CS(=O)(=O)Nc1ccc([N+](=O)[O-])cc1Oc1ccccc1 | inactive
CC[N+](CC)(CC)CCOc1cccc(OCC[N+](CC)(CC)CC)c1OCC[N+](CC)(CC)CC | inactive
CCOC(=O)c1ncn2c1CN(C)C(=O)c1cc(F)ccc1-2 | inactive
